The text below walks through data of PubChem BioAssay AID2073 (Sanford-Burnham Center for Chemical Genomics, 2009).

The target of the test is Voltage-dependent N-type calcium channel subunit alpha-1B (Homo sapiens) (UniProt Q00975). In words: inhibitors of Mint1-CaV2.2 protein interaction, biochemical, HTRF (AID 2073). The settings on record: at 20 µM, stronger effect = higher value. In general terms: TR-FRET usually uses a lanthanide donor and a delayed reading to cut background.
[1] abbreviates: measured here: average of repeat tests.

Among all 290,000 compounds or so, about 570 (0.2%) were called active. Not shown: some 1% with an inconclusive outcome. No stated cut-off is given here; in the data, active means inhibition mostly above about 51% (no sharp cut-off); inconclusive means no clear call, values can overlap the other calls; inactive means mostly below about 53%. For the sample, actives were picked, then their nearest neighbours and some compounds at random.

Chain of Voltage-dependent N-type calcium channel subunit alpha-1B (Homo sapiens) (Q00975 whole entry, looked up): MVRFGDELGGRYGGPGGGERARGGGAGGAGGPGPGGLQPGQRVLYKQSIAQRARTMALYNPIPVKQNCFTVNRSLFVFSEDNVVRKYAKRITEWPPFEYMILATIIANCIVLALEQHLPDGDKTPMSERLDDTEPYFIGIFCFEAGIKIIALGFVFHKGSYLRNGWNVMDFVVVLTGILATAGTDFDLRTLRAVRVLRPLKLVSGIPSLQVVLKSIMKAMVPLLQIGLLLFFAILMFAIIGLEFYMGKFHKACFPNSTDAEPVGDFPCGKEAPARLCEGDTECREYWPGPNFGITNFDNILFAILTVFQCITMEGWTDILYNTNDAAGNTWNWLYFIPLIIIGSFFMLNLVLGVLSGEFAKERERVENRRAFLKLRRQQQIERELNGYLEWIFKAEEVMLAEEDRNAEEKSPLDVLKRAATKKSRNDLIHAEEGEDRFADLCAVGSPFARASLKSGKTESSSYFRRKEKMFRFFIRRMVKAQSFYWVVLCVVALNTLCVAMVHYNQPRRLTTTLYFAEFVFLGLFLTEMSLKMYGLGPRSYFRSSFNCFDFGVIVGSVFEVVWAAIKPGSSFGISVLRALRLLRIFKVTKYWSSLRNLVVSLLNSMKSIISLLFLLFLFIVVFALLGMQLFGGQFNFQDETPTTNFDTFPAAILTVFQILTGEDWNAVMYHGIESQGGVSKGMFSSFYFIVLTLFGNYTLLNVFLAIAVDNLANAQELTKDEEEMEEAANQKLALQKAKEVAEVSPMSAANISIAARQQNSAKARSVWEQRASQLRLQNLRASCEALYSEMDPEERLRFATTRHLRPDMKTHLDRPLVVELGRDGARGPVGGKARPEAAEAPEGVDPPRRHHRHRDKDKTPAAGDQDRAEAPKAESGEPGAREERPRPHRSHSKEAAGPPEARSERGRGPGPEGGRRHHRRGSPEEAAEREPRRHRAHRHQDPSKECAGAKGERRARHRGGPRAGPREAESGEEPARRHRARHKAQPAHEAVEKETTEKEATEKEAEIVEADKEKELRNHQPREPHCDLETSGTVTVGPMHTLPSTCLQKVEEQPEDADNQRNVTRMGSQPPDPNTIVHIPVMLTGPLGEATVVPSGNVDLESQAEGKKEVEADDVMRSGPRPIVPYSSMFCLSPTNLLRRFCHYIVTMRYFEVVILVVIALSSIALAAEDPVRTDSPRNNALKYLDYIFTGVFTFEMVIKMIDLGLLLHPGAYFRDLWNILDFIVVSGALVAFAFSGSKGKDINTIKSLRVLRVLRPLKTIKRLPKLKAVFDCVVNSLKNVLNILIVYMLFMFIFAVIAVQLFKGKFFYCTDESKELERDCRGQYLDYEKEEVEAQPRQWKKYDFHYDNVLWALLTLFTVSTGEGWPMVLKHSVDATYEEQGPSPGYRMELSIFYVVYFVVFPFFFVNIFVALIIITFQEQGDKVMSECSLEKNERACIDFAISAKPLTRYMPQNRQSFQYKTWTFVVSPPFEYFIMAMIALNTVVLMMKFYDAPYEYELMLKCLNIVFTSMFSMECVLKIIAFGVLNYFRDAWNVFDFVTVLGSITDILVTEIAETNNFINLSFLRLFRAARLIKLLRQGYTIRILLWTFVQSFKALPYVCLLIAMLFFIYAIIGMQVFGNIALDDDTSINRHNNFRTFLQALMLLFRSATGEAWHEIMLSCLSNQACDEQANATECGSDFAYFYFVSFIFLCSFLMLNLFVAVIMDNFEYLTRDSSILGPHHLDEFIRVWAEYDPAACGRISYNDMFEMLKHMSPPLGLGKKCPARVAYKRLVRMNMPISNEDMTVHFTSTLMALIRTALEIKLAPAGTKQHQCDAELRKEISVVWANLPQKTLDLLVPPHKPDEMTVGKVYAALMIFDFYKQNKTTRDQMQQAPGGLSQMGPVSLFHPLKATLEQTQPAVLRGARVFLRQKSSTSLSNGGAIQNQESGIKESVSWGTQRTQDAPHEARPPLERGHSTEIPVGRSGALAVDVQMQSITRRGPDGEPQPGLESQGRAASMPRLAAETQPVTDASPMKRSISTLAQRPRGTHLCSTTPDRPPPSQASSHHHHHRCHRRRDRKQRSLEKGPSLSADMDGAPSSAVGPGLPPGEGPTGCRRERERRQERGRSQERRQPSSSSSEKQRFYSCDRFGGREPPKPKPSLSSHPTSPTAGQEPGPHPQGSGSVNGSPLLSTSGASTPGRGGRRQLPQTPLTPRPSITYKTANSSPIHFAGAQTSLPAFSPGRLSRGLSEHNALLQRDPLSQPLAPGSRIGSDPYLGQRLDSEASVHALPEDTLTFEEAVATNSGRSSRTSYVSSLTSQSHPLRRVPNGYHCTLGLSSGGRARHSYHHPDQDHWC

Broadly, the inhibition is the relative decrease from the control value, in per cent. For `Cc1ccc2c(Cl)c(C(=O)NCC(c3ccco3)N3CCCC3)sc2c1` (centres undefined), the inhibition was 3% (inactive).

For `NS(=O)(=O)c1ccc(NC(=O)COC(=O)c2cnccn2)cc1`, the inhibition is 51.2% (active). Consider `C=C(C)Cn1c(C2CC(=O)N(Cc3ccccc3)C2)nc2ccccc21` (centres undefined), for which the inhibition was -9.9% (inactive). On the same count and under the same terms, in the case of `Cc1ccc(-c2csc(C3=C(O)CN(NC(=O)c4ccc([N+](=O)[O-])cc4)C3=N)n2)cc1` it was 25.8% (inactive).

Consider `CCC(C)/C(C)=N/NC(=O)CSc1nc2ccccc2[nH]1` (centres undefined), for which the inhibition is -5.4% (inactive). On the same count and under the same terms, in the case of `COc1cc(C2c3c([nH]c(=O)[nH]c3=O)Nc3ccc4ccccc4c32)cc(OC)c1OC` (centres undefined) it was 82.8% (active); in that of `CC(=O)Nc1ccc(S(=O)(=O)N2CCOCC2)cc1`, 11.4% (inactive); in that of `CCc1ccc(CN2CCC(n3nccc3NC(=O)c3ccc4c(c3)OCO4)CC2)cc1`, 2.8% (inactive). Turning to `O=c1oc2ccccc2c2oc3cc(O)c(O)cc3c12`, the inhibition is 20% (inactive). On to `Cc1cc(=O)[nH]c(Nc2cccc(C(F)(F)F)c2)n1`, for which the inhibition was -2.3% (inactive). Still for that read-out and setting: next, `Nc1nc(N)c(N=Nc2ccc(S(N)(=O)=O)cc2)c(=O)[nH]1`: 13.6% (inactive); `O=C1OC(c2ccc(F)cc2)=C/C1=C\c1ccc(O)cc1`: -0.4% (inactive). As for `Cc1ccc(CSc2nnc(SCC(=O)N/N=C/c3c[nH]c4ccccc34)s2)cc1`, the inhibition was 59.7% (active). In the case of `Cc1ccc2c(c1)C1C=CCC1C(C(=O)O)N2` (centres undefined), the inhibition was 39.2% (inactive).

Regarding `O=C(Nc1ncc2c(n1)CC(c1ccco1)CC2=O)c1ccccc1` (centres undefined), the inhibition was 33.5% (inactive). On to `O=C(O)c1ccc(-c2ccc(/C=c3/sc4nc5ccccc5n4c3=O)o2)cc1Cl`, for which the inhibition was 28.8% (inactive). On the same count and under the same terms, in the case of `CCn1c(C)c(CS(=O)(=O)c2ccccc2)[nH]c1=O` it was 73.9% (active); in that of `Nn1cnnc1N/N=C\c1ccc(-c2ccccc2[N+](=O)[O-])o1`, 62% (active). Take `N#CC1=C2SCN(Cc3ccco3)CN2C(=O)CC1c1ccccc1F` (centres undefined): the inhibition was 84.1% (inactive). For the same molecule, the inhibition under setting [1] was 33.2%.

`CCCOC(=O)/C(=C\C=C\c1ccco1)NC(=O)c1ccccc1`: the inhibition was 66.6% (active).

`Nc1nonc1-n1nnc(C(=O)N/N=C/c2ccc(F)cc2)c1-c1cccs1`: the inhibition is 4.3% (inactive). In the case of `C(=C\c1nc2ccccc2[nH]1)/c1ccccc1`, the inhibition is 5.8% (inactive).

For the molecule `Cn1c(N)c(C(=O)COC(=O)c2cc(-c3ccco3)nc3ccccc23)c(=O)n(C)c1=O`, the inhibition is 50.3% (inactive). Moreover, the inhibition under setting [1] stood at 29.1%. `CC1(C)CC2CC(C)(CN2C(=S)Nc2ccccc2)C1` (centres undefined): the inhibition was 12.7% (inactive).

Regarding `CNC(=S)NNC(=O)c1c(C)nc2cc(C)ccn12`, the inhibition was 0.7% (inactive). Turning to `Cc1ccc(S(=O)(=O)N(C)CC(=O)OCC(=O)N2CCCC2=O)cc1`, the inhibition is -12.9% (inactive). On the same count and under the same terms, next, `CCn1c(O)c(/C=C/C=C/C=Nc2ccccc2)sc1=S`: 1.5% (inactive); `COc1cccc(CC(Cc2nc3ccccc3[nH]2)c2nc3ccccc3[nH]2)c1` (centres undefined): 4.4% (inactive); `CC(C)(C)OC(=O)N/N=C/c1cc(N=Nc2ccccc2)ccc1O`: 3.5% (inactive). As to `CC(=O)Nc1ccc(S(=O)(=O)N2CCN(S(=O)(=O)N3CCOCC3)CC2)cc1`, the inhibition was -2.3% (inactive).

As for `Fc1ccccc1Nc1nc2c(s1)CCc1ccccc1-2`, the inhibition is 94.8% (active). The same measure, in the same setting: in the case of `COc1ccc2c(Cl)c(C(=O)NN)sc2c1` it was 8.1% (inactive); in that of `O=C(O)c1cc(-c2ccco2)nc2ccccc12`, -11.5% (inactive). In the case of `N=C1C(c2nc(-c3ccc(Br)cc3)cs2)=C(O)CN1NC(=O)c1ccc([N+](=O)[O-])cc1`, the inhibition is 34.5% (inactive). As to `CC1CCN(C(=O)CCc2ccc(S(=O)(=O)NC(C)C)cc2)CC1`, the inhibition was 28.5% (inactive).

As to `COc1cccc2[nH]c3ccccc3c(=O)c12`, the inhibition was 30.8% (inactive). Still for that read-out and setting: in the case of `COc1ccc(/C=C2\SC(N3CCCCC3)=NC2=O)cc1` it was 3.8% (inactive); in that of `CCCCCCC(=O)N(O)C1CC(=O)N(c2ccc(C)cc2)C1=O` (centres undefined), 12.5% (inactive). The same measure, in the same setting: in the case of `CC(NCC(O)c1ccc([N+](=O)[O-])cc1)C12CC3CC(CC(C3)C1)C2` (centres undefined) it was 0.6% (inactive). Same read-out and setting: next, `COc1ccc(-n2nc(C(=O)NCC(=O)NCCCN3CC(C)CC(C)C3)c3ccccc3c2=O)cc1` (centres undefined): 3.3% (inactive); `Cc1[nH]cnc1C(=O)N/N=C/c1ccc([N+](=O)[O-])s1`: -7.6% (inactive); `O=C(O)CCCCCCCC(=O)O`: 0.9% (inactive). With `Cc1ccc(-c2nc3ccccc3o2)cc1NC(=O)c1ccc2c(c1)OCO2`, the inhibition was -1.5% (inactive).

With `COc1ccc(S(=O)(=O)Nc2ccccc2Cl)cc1NC(C)=O`, the inhibition was 1.4% (inactive). On to `Cc1cccc(C)c1-n1c(C)nn(CC2CC2)c1=O`, for which the inhibition is -5.7% (inactive). In the case of `O=c1[nH]c(C2CCCN(S(=O)(=O)c3ccc(F)cc3)C2)nc2c1nnn2Cc1ccccc1` (centres undefined), the inhibition was -1% (inactive). Consider `O=C(N/N=C/c1ccc([N+](=O)[O-])o1)c1cn(-c2ccccc2)nc1-c1ccc(Cl)cc1`, for which the inhibition is 67.5% (active).

For the molecule `OCc1ccccc1N=c1ssnc1Cl`, the inhibition is 9.9% (inactive). `Cc1ncc(CO)c(/C=N/NC(=S)Nc2cccc(Cl)c2)c1O`: the inhibition was 53.7% (active). The same measure, in the same setting: next, `N=C1S/C(=C\c2ccc(-c3ccccc3C(=O)O)o2)C(=O)N1c1ccc2c(c1)OCO2`: 17.7% (inactive). In the case of `COC(=O)C1=C(C)NC(C)=C(C(=O)OC)C1c1cc2cc(C)ccc2[nH]c1=O`, the inhibition was 17.4% (inactive). Same read-out and setting: next, `COc1ccccc1CNC(=O)/C=C/c1ccc(Br)o1`: 79.5% (active); `Fc1ccc(Nc2nc3ccccc3s2)cc1`: 3.5% (inactive); `COC(=O)c1ccccc1NC(=O)CN1CCC(NC(=O)c2ccc(C)cc2)CC1`: -3.1% (inactive). As to `O=C(CCC(=O)N(CC(=O)NC1CCCCC1)Cc1ccccc1)Nc1ccccn1`, the inhibition was -13% (inactive). With `Cc1cc2oc(=O)cc(CN3CCCCC3C)c2cc1C` (centres undefined), the inhibition was 2.6% (inactive). For `CC(C(=O)O)N1C(=O)/C(=C/C=C/c2ccco2)SC1=S` (centres undefined), the inhibition was 77.7% (active). As for `CCc1ccc(C2CC(=O)N3CN(c4ccccc4)CSC3=C2C#N)cc1` (centres undefined), the inhibition is 88% (inactive). The inhibition under setting [1] was found to be 42.4%. Turning to `CCCOc1ccc(-c2cc(C(F)(F)F)c(C#N)c(SCC(=O)O)n2)cc1`, the inhibition is 35.3% (inactive). As for `CCOC(=O)c1sc2nc3c(SCC(=O)O)cc(C(=O)c4ccccc4O)cn3c(=O)c2c1C`, the inhibition is 53.3% (active).

Consider `O=C(c1csc2c1CCCC2)N1CCN(c2ccccc2)CC1`, for which the inhibition was -0.9% (inactive). On to `O=C1c2cccc3c(N4CCCCC4)ccc(c23)C(=O)N1CCO`, for which the inhibition was 24.6% (inactive). As for `O=C1CC(c2ccco2)Cc2nc(Nc3ccc(F)cc3)ncc21` (centres undefined), the inhibition is 6.4% (inactive).

With `N#Cc1c(-c2cccc(Br)c2)cc(-c2ccco2)[nH]c1=O`, the inhibition is 53.9% (active). Still for that read-out and setting: in the case of `O=C(CSc1nnc(SCc2ccccc2)s1)N/N=C/c1c[nH]c2ccccc12` it was 44.7% (inactive); in that of `CC(c1nnc(SCC(=O)Nc2cccnc2Cl)n1Cc1ccccc1)N(C)C` (centres undefined), 1% (inactive); in that of `Oc1ccccc1Cn1nnc2ccccc21`, 7.1% (inactive).

For `CSc1cccc(NC(=O)C2CCN(C(=O)c3ccccc3C)CC2)c1`, the inhibition is 3.1% (inactive).

As for `OCC1(CCCc2ccccc2)CCN(Cc2ccc(F)cc2)CC1`, the inhibition was -2.6% (inactive). With `CS(=O)(=O)N(CC(=O)Nc1ccc2c(c1)OCCO2)Cc1ccc(Cl)cc1`, the inhibition was -3.3% (inactive).

With `CN1CCN(c2c(F)cc3c(=O)c(C(=O)O)cn4c3c2SCC4)CC1`, the inhibition was 53.3% (active).

With `CCc1nn2c(=O)cc(COc3ccc(/C=C4\C(=N)N5N=C(C)SC5=NC4=O)cc3)nc2s1`, the inhibition is 60% (active). On to `Cc1cc(C)c(NC(=S)N(Cc2cccnc2)Cc2ccco2)c(C)c1`, for which the inhibition is 0.6% (inactive).

`O=[N+]([O-])c1ccccc1-c1ccc(/C=N/n2cnnc2)o1`: the inhibition was -7.6% (inactive). As for `CCOC(=O)CSc1nnc(-c2cccnc2)n1C`, the inhibition is 0.8% (inactive). Take `CCc1ccccc1NC(=O)COc1ccc(N2CC(C(N)=O)CC2=O)cc1` (centres undefined): the inhibition is 11.4% (inactive). Take `Cc1cc(Cl)ccc1N=C1N=C(N)c2ccccc21`: the inhibition was -3.2% (inactive).

Turning to `COC(=O)c1sc2ccccc2c1NC(=O)c1ccc(S(=O)(=O)N2CCCCC2C)cc1` (centres undefined), the inhibition is -0.4% (inactive). As to `Cc1ccc(S(=O)(=O)N2c3ccccc3OCC2C(C)(C)C)cc1` (centres undefined), the inhibition was 1.7% (inactive). Consider `Cc1nnc(N/N=C\c2ccc(-c3ccccc3[N+](=O)[O-])o2)n1N`, for which the inhibition was 45% (inactive). Still for that read-out and setting: next, `Fc1cccc(Cl)c1CNc1ccc(N2CCCC2)cc1`: 54% (active); `CC1CN(C(=O)CCCN2C(=O)c3ccccc3C2=O)CC(C)O1` (centres undefined): -7.3% (inactive). For the molecule `CCCCCCc1nc(C(N)=O)c2[nH]c(=O)n(-c3ccccc3F)c2n1`, the inhibition was 10.4% (inactive). Still for that read-out and setting: in the case of `O=C(OCc1cc(=O)n2c(n1)sc1ccccc12)c1ccc(O)cc1` it was 30.3% (inactive); in that of `COc1cc(/C=C(\C#N)c2nc(-c3cc4ccccc4oc3=O)cs2)ccc1O`, 23.3% (inactive). Regarding `Cc1ccc(NC(=O)c2c3c(nc4ccccc24)CCC3)cc1S(=O)(=O)N(C)C`, the inhibition is 53.6% (inactive). For the same molecule, the inhibition under setting [1] stood at 31.4%.

Regarding `N#CC1=C2SCN(Cc3ccccc3)CN2C(=O)CC1c1ccccc1F` (centres undefined), the inhibition was 85.9% (inactive). The inhibition under setting [1] was found to be 29.1%. For `COc1cccc(/C=C(\CC(=O)O)c2nc3ccccc3s2)c1`, the inhibition was -2.6% (inactive).

With `Cc1ccnc(NS(=O)(=O)c2ccc(NC(=O)C3CCCO3)cc2)n1` (centres undefined), the inhibition was -3% (inactive). The same measure, in the same setting: in the case of `CC(=O)N1CCN(C(=O)c2ccc3c(c2)OCCO3)CC1` it was 16.6% (inactive). With `Cc1ccc(S(=O)(=O)N2CCN(C(=O)c3ccc(Cl)nc3)CC2)cc1`, the inhibition is 3% (inactive). Consider `O=c1c(Cl)nc2cc(Cl)ccc2n1CCNc1ncc(C(F)(F)F)cc1Cl`, for which the inhibition was -81.2% (inactive). For the molecule `Cc1cc(C)c2nc(-c3ccccn3)cc(C(=O)Nc3ccc(S(=O)(=O)Nc4onc(C)c4C)cc3)c2c1`, the inhibition is 51% (active). Moreover, the inhibition under setting [1] was found to be 52.5%.
